Laboratory results from the supplement of paper PMC3334620.
Over roughly 33,000 sequences, “E-score (-0.5 to 0.5)” has its median near -0.016; the highest 2% begin near 0.3. The sample holds the highest values, similar sequences and a random draw of the others, so the mix is not that of the screen.

Target: T1, Yer184c (UniProt P39961)
T1 sequence: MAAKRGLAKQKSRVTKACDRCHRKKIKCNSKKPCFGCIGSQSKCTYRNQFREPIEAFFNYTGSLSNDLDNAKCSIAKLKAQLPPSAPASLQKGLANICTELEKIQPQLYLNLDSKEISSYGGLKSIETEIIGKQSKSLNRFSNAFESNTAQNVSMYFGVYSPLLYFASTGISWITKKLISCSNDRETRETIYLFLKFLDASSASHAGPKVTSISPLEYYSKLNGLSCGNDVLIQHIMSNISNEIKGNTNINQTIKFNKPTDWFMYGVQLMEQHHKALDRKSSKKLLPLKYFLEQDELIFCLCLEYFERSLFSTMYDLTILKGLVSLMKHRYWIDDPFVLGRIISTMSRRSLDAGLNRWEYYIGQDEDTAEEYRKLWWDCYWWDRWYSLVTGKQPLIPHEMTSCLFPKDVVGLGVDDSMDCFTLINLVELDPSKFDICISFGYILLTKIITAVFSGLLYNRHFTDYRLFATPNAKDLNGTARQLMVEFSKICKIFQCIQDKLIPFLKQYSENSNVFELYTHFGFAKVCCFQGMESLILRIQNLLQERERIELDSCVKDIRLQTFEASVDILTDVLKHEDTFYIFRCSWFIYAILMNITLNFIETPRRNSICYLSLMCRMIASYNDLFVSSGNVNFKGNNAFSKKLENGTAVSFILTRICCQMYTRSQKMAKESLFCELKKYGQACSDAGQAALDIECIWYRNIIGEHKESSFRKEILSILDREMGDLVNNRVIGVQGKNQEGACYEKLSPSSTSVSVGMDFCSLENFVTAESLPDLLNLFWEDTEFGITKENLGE
Experiment: PBM E-score (8-mer binding enrichment) (E-score (-0.5 to 0.5)); higher = stronger / more preferred TF binding
Conditions: protein concentration: 100 nM; construct: GST-full length
In short: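 Universal all-10-mer Agilent arrays, fresh or stripped once, were converted to double-stranded form by primer extension. GST-tagged yeast transcription factors from PURExpress in vitro transcription/translation, full-length or DNA-binding domain only, were applied at about 100-200 nM and detected with fluorescent anti-GST. After masliner normalisation, the Universal PBM Analysis Suite scored each ungapped eight-base word together with its reverse complement by E-score.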

| Sequence | PBM E-score |
| --- | --- |
| CTCGACCC | -0.118 |
| ACTTCTAG | -0.28 |
| GGGAATCA | 0.0818 |
| ACCCGAGT | 0.0508 |
| CTTCCGGC | 0.343 |
| CAGTCTCG | -0.0905 |
| ACACTGCT | -0.244 |
| ACAGGGGA | -0.249 |
| ACCCTAGC | -0.109 |
| ATAACGGA | 0.278 |
| GCGGCCGA | 0.242 |
| ATTGCCGC | 0.162 |
| ACGGATAT | 0.339 |
| ACCGAACT | 0.306 |
| AGTGCCGA | 0.333 |
| GGACCCAA | -0.081 |
| ACCAGCTC | -0.141 |
| CCCCGGAA | 0.151 |
| TAGGATCA | -0.0016 |
| ATCTAGCC | 0.00276 |
| CTGCCGTA | -0.00407 |
| AACGGTTA | 0.0289 |
| ACGGAATA | 0.321 |
| CCCCGGGA | 0.119 |
| ACCCGGAG | 0.348 |

| Sequence | PBM E-score |
| --- | --- |
| CCATAGAG | -0.11 |
| CGGATATC | 0.285 |
| AGCGGAGA | -0.0382 |
| GCCGAGTA | 0.262 |
| GTTAGAAA | 0.184 |
| GTCTCCGA | 0.243 |
| AAACTCGA | 0.0301 |
| CACCAAAG | 0.0906 |
| AAGCCGAA | 0.389 |
| ACGCCGCG | 0.0694 |
| ATCGCCGG | 0.39 |
| CAATATTA | 0.133 |
| ACCTTACG | 0.00591 |
| ATGTTCCG | 0.347 |
| TGGGTCAA | -0.147 |
| AGTTCCGC | 0.305 |
| ACTCGCCG | 0.131 |
| ATACATAT | 0.255 |
| AGCCGGGA | 0.311 |
| CGTAGAGA | -0.0444 |
| CAAGAGGA | -0.0179 |
| AGCAGTGC | -0.185 |
| CAAGGGTA | -0.254 |
| GTCCGGGA | 0.342 |
| CGTTACCC | -0.104 |

| Sequence | PBM E-score |
| --- | --- |
| ACGAAGAA | 0.258 |
| CGGCCGTA | 0.311 |
| ATTGGTGG | -0.0975 |
| GCTCCGCA | 0.0792 |
| TCTCTTAA | 0.126 |
| AGTTCCCG | 0.223 |
| CCCGAAAC | 0.0699 |
| AAAGGAAA | 0.203 |
| ACCGGAGC | 0.247 |
| AAACGGAC | -0.00077 |
| AAATATGA | 0.0794 |
| ATAGGAGG | -0.285 |
| CACCCCGC | 0.0453 |
| CAGTTAGA | -0.0352 |
| CAAAATGA | 0.0065 |
| GGTGCAGA | -0.206 |
| CTGGCTAC | -0.13 |
| GCGGCACA | 0.129 |
| ATTTCCAC | 0.067 |
| ATCTTCGC | -0.0164 |
| GACGGATC | 0.115 |
| AAAATCGG | 0.15 |
| ACCCGGTA | 0.183 |
| CTCGCGAC | -0.064 |
| ACCGGACT | 0.101 |

| Sequence | PBM E-score |
| --- | --- |
| AATTTATA | 0.24 |
| GCGGAAAC | 0.0908 |
| AACCGGCT | 0.264 |
| ATTGTTCG | 0.346 |
| CAGGAACA | -0.0366 |
| CGGGAAAC | 0.286 |
| ACACAGGT | -0.289 |
| CCCGCGGG | 0.3 |
| TCCGAGAA | 0.324 |
| CGCGGGGA | 0.125 |
| TGACTGAA | -0.14 |
| ACATCCGT | 0.167 |
| CAACGCCG | 0.294 |
| ATCACGGC | 0.197 |
| TGTCCGAA | 0.334 |
| AACAGCTG | 0.0223 |
| GTCGGCGA | 0.134 |
| GCAGAGCA | 0.0245 |
| CTAAACGC | 0.0164 |
| GCTTGTCC | 0.114 |
| CGGATCCG | 0.445 |
| ATGTGTCG | -0.0246 |
| GATCGCAC | -0.0597 |
| CTTAGTGC | 0.081 |
| ATAATTAG | 0.203 |

| Sequence | PBM E-score |
| --- | --- |
| CGTGCGCC | 0.0367 |
| TGACCGAA | 0.228 |
| ATGTCCGG | 0.373 |
| ACCCGCGG | 0.351 |
| CATCAATC | -0.0552 |
| GACTTCCC | -0.0878 |
| CTCATTAA | 0.067 |
| AGATTCCT | -0.215 |
| AATATCCG | 0.352 |
| CATGAGAC | -0.0666 |
| AACCGGGA | 0.188 |
| ACTCGGAT | 0.268 |
| CCGGACTA | 0.273 |
| GCTACCGA | 0.0575 |
| ACTGGGCA | -0.199 |
| ATCGGCCA | 0.125 |
| AAATTCCG | 0.384 |
| ATAGATCA | 0.216 |
| AAGCTAAT | 0.162 |
| TAGTCTAA | -0.101 |
| CGGACAAG | 0.234 |
| ACCCGGGT | 0.299 |
| AATCCGCA | 0.101 |
| AAACTGTC | -0.133 |
| CGAAATAA | 0.255 |

| Sequence | PBM E-score |
| --- | --- |
| CCCTACCC | -0.256 |
| CCATAACC | -0.184 |
| ATCTTCGG | 0.35 |
| ACGGAAAC | 0.306 |
| ATTTTAAC | 0.028 |
| AGGCGGAA | 0.195 |
| GCGAGCGC | 0.0998 |
| ACCGGCAC | 0.363 |
| CGGGACCA | -0.098 |
| CATCTCCC | -0.0754 |
| AACTCCGG | 0.424 |
| ATATACCC | 0.021 |
| CAAAGGGA | -0.166 |
| CAGGCCGG | 0.108 |
| CAGCCATG | -0.329 |
| TCGGTTAA | 0.333 |
| CGCGGATA | 0.317 |
| CCGCGGAG | 0.333 |
| TCCGGCGA | 0.38 |
| AGTCCGGA | 0.429 |
| AGACCGAA | 0.305 |
| CCGTGCGA | 0.166 |
| ACTATCGA | -0.203 |
| ATACGGAT | 0.196 |
| CACTTCTA | -0.133 |

| Sequence | PBM E-score |
| --- | --- |
| CATGGAGC | -0.175 |
| AAGGATAT | 0.0287 |
| TTACGGAA | 0.355 |
| CAGTGGCC | -0.0943 |
| CCGCCAAA | 0.14 |
| TAATCATA | 0.157 |
| ACCGAGCC | 0.221 |
| GAGCCCGC | -0.212 |
| TCGCTGCA | -0.0505 |
| GATGGACA | 0.183 |
| GTCACTTA | 0.122 |
| AAGCCGAG | 0.286 |
| CCTGGTAC | -0.0559 |
| TGCCGAAA | 0.371 |
| CCCAAGTC | -0.223 |
| ATTGTCCC | -0.0916 |
| CAAGAATG | 0.103 |
| GCCTTACA | -0.205 |
| AGGATAAC | -0.197 |
| AACCGGTA | 0.0801 |
| AATCCGAA | 0.0989 |
| GCCGAGCA | 0.186 |
| CTTCCGCC | 0.024 |
| AGTCCAGG | -0.206 |
| ATTTTATG | 0.217 |

| Sequence | PBM E-score |
| --- | --- |
| AAAACTGT | 0.0544 |
| CGATACAC | -0.00964 |
| CCTTCGGC | 0.219 |
| CTTGTTTC | 0.0564 |
| ACGGCCGT | 0.176 |
| AAACTCCT | -0.18 |
| GGACCACC | -0.116 |
| ACATCCGA | 0.346 |
| GCTGTTTA | 0.141 |
| GCCGAGGC | 0.386 |
| GTTTAAAC | 0.32 |
| GTCTGGCA | -0.16 |
| TCGGCGAA | 0.294 |
| CTATATAC | 0.247 |
| ATCCGGAG | 0.398 |
| GTCGGAGA | 0.158 |
| TGGCTTAA | 0.175 |
| TCTCCCAA | 0.0611 |
| CATCCGAG | 0.212 |
| CCCCTGAC | -0.0911 |
| CCGCCGGC | 0.442 |
| CGGCGAAA | 0.35 |
| AGGGAAAT | -0.166 |
| GACGCTTA | -0.148 |
| CGGCCGGA | 0.402 |

| Sequence | PBM E-score |
| --- | --- |
| GCAGGAAC | -0.0354 |
| CAAGTAGC | -0.216 |
| TCGGCTCA | 0.2 |
| CGGCCGAC | 0.381 |
| GCATCCGA | 0.176 |
| AAGCAGTA | -0.209 |
| CTCCGCAG | -0.136 |
| AATGTTCT | 0.0086 |
| AGCTGCCC | 0.034 |
| CGCGGCCC | 0.0857 |
| TACGAAGA | 0.05 |
| AAGGTCGG | -0.018 |
| GTTTGCTA | 0.0684 |
| CCGGACTC | 0.341 |
| ACGGATTA | 0.183 |
| ACCTTGAG | -0.0404 |
| GGAGGGCC | -0.308 |
| CCGGTCCG | 0.338 |
| AACCGGAG | 0.358 |
